# Assay results taken from the supplement of paper PMC6555819.
# System: VDR:RXRa (NR concentration 270 nM, RXRa partner concentration 90 nM)
# Assay: PBM binding z-score (relative to random genomic background probes); higher = stronger binding; sequences stand for … in GC…GCGATTGACAGCGTAGAATGAAGG
# Protocol: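 Protein-binding microarray (Agilent 4x180K custom design, double-stranded 60-nt probes: 5' GC cap, 34-nt variable region, 24-nt constant primer region; full probe sequence given). Purified or IVT nuclear receptor:RXRα heterodimers (3:1 NR:RXRα, mostly 270:90 nM) or homodimers were incubated for 1 h in PBS with 2% milk and no ligand, then detected with Alexa488 antibodies. Fluorescence from o1-orientation probes (~5 replicates averaged) was converted to z-scores against 500 random hg19 background probes. Variable regions are seed direct-repeat (DR0–DR5) sites, all their single-nucleotide variants and half-site ablations.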
row,Sequence,PBM binding z-score
1,GCTAGCAGGACATTTGGGTCACTCAATGACGGGC,0.429
2,ATCGAAAGGTCTACGAGGTGAGTATACACCGTTT,1.6
3,CAAACTATGTCACAGAGGTCAAAGTCCGTGCGTA,6.63
4,CGAACTAGGTCAAGGACAGCGAATCTCCGCACGC,1.31
5,GCAGTCAGGTGAAACGCAGGTAACTCAGGGTGGC,-0.464
6,AGAACGAGGTTAAGATCAGGGAAACAGAATACAT,1.36
7,CCGACTGGGGCAAATGTTACCATACTCAGTACGA,-0.22
8,CCTAGTTGGTCAGGAGGTCACACTCCGGATATGA,3.82
9,ATCTCTAGGTAAGAGTTCAGTGAATCCCGAGGAT,2.22
10,CCTACTGGGCCAAGGTCATTGTTCAGTCAAAGCA,3.15
11,ACTTACGGGTCAACGAGATTATAGCACGCGTATA,5
12,ATATCTAGGTTACATCCGGGTCATTCAGGCTATG,4.23
13,CGAAATAGGTCAAGGACAGTGAATCTCCGCACGC,2.46
14,ATCTCTAGGTAAACAAGTTCAGTGAATGCCGAAC,4
15,CCTTACTGGTCACGAGGTTATAGCACGACGAGCG,1.86
16,TCTTGTAGATCAATCGAGGTTAAGAAAGTGCGCT,1.75
17,TGAATGAGGTCATAAGATCAGGGAACGTTGCAAA,4.71
18,GGAACGAGGGCAAAGTTGCTAGCATCTGTCGACG,1.01
19,CGTCCAAGGTCATAGGAGGTCAGTGAAGACAGAT,6.46
20,GCTATTAGTTGAAAGGGCAACCGCATGATTCTCG,0.504

row,Sequence,PBM binding z-score
1,CCTAGTTCGTCAGGAGGTCACACACCGGATATGA,5.03
2,CCTAGTTGGTCAAGGCCACACACGCTATAGGTAC,0.31
3,CTCGAAAGGTCGGTTCAGGTGAGTATACGGATAA,2.71
4,GCTATTAGTTGAAAGGGCCACCGAATGATTCTCG,-0.0971
5,CCTAGCAGGCCAATCTGGATCACTCAAGGCTTGA,-0.611
6,AGTCATAGTTCAGGACGAGGTAACGTAAAGCACG,0.92
7,GATACAGGGTCAGCTAGATGCCAGAGTATGGAAA,2.58
8,GCTAGGTGGTCAGTAAAAGGTCACACACCGGTCG,4.22
9,AGAACGAGGGCACGCTGAGTTGATAGGAGAGTAG,2.04
10,CAAACTAGGTCACCGGAACGTCAAAGTCCGCATG,2.48
11,AGAATGAGGTTATTAAGATCAGAGAATTGCGGTC,2.56
12,CCTTACGGGTCACGAGGTTCTAGCACGACGAGCG,6.18
13,TCGTGTAGGTTAGTCGGGGCATTCAGCCAACATA,2.72
14,TGTCCAAGTTCAAAGGTAACGTAAGTATCCACAC,4.6
15,AGAATGAGGGTAAGATCAGGGAAACAGAATACAT,-0.0914
16,TCTATTAGTTGAAGGGCAAACGACGAGTCCGTTT,1.45
17,GCAGACAGTTGAAACGCAGGTAACTCAGGGTGGC,-0.517
18,CCTACTGAGCCATCAGGTCATTGATATCAACGTT,2.15
19,ATCTCTAGGTAAAGATAGTACAGTGAATGCAAAT,0.325
20,TCATATATGTAAACAGGTGAAAGTCCGTAAGTTA,1.31
